Assay outcomes: PubChem, several laboratories
An excerpt weighted towards active compounds, which were near 1.7% of everything screened.
Rin1 Abl inh: inhibitors of Rin1-Abl protein binding, primary screen, biochemical, TR-FRET; inhibition, % at 7.35 µM; 360,000 tested, 0.4% active; in the data active = inhibition above about 5%, passing the limit was not always enough
PREPL inh: PREPL enzyme inhibitors, primary screen, biochemical, fluorescence polarization; Prolyl endopeptidase-like (Homo sapiens), Q4J6C6; recombinant PREPL, fluorescence polarization activity-based probe; inhibition, % at 5.96 µM; 320,000 tested, 0.68% active;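 also: 0% = enzyme with DMSO and 100% = wells lacking enzyme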
Hck-Nef inh: inhibitors of Nef-activated human Hck kinase, primary screen, biochemical, Z-Lyte FRET, 384-well, Hck-YEEI; Tyrosine-protein kinase HCK (Homo sapiens), P08631; 220,000 tested, 0.68% active; Recombinant Hck-YEEI plus Nef, Z-Lyte FRET kinase assay; inhibition, % at 20 µM;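 active = Hck-Nef kinase inhibition above about 50%, limit read from the data; inactive = inhibition below that limit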;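 also: 0% = DMSO with Hck plus Nef and 100% = Hck alone without Nef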
Target sequence (P08631 whole entry, looked up): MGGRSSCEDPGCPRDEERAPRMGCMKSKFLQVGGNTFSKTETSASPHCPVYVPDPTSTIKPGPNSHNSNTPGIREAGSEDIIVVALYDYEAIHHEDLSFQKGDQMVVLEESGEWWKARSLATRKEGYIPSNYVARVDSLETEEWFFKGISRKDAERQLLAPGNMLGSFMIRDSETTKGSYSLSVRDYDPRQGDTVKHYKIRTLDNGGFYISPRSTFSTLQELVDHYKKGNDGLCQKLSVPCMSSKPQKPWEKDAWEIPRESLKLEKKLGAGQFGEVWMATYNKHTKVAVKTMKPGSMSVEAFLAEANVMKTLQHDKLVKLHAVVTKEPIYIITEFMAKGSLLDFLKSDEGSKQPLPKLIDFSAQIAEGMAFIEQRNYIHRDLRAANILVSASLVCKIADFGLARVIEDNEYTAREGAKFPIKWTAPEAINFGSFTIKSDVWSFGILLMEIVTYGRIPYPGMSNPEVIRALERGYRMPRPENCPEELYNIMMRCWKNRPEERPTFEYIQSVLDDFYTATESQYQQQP
p97 ATPase inh: inhibitors of human p97 ATPase, primary screen, biochemical; Transitional endoplasmic reticulum ATPase (Homo sapiens), P55072; recombinant p97 ATPase, Kinase-Glo ATP luminescence, 3 h; inhibition, % at 8 µM; 220,000 tested, 0.42% active; in the data active = inhibition above about 15%;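 also: 0% = DMSO vehicle and 100% = wells lacking enzyme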
LYPLA1 counter: LYPLA1 inhibitors, primary screen, counter-screen for PME1 inhibitor project, biochemical, fluorescence polarization, FP-Rh probe ABPP | 320,000 tested, 0.16% active | Acyl-protein thioesterase 1 (Homo sapiens), O75608 | AID 2174, 2009 | inhibition, % at 5.9 µM | recombinant LYPLA1;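 active = inhibition above the mean of all tested compounds plus 3 SD, set per campaign, cut at about 14% in these data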;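 also: inhibitors block serine hydrolase probe labeling of LYPLA1 so polarization falls; 0% = enzyme with DMSO and 100% = wells lacking LYPLA1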
LYPLA2 counter: LYPLA2 inhibitors, primary screen, counter-screen for PME1 inhibitor project, biochemical, fluorescence polarization, FP-Rh probe ABPP. Acyl-protein thioesterase 2 (Homo sapiens), O95372. recombinant LYPLA2. inhibition, % at 5.9 µM. 320,000 tested, 0.38% active;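 active = inhibition above the screen-wide mean plus 3 SD, limit set per campaign, cut at about 26% in these data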;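 also: 0% = LYPLA2 with DMSO and 100% = wells lacking LYPLA2 enzyme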
PREPL inh cf: human PREPL enzyme inhibitors, confirmation, biochemical, fluorescence polarization; shares compounds with PREPL inh; recombinant PREPL, fluorescence polarization activity probe; inhibition, % at 5.96 µM; 2,000 tested, 67% active; AID 2803, 2010;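 also: 0% = protein with DMSO and 100% = wells lacking protein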
* marks the source's active call; other numbers are inactive results. Rule as the data show it, unless noted: active = inhibition above about 43%; inactive = the rest.

`CCC(=O)c1ccc2c(c1)N(CCCN(C)C)c1ccccc1S2` gave Rin1 Abl inh -4, PREPL inh 64*, LYPLA1 counter 0, LYPLA2 counter -1 and PREPL inh cf 55*.
O=C1C(Cl)=C(N2CCCCC2)C(=O)C(Cl)=C1c1cnc(N2CCCCC2)s1 was read as Rin1 Abl inh 5, Hck-Nef inh -4 and p97 ATPase inh 4.
Screening Cc1nn(-c2ccc(Br)cc2)c(=O)c2ccccc12 returned Rin1 Abl inh -3, PREPL inh 75*, LYPLA1 counter 2, LYPLA2 counter 8 and PREPL inh cf 2.
O=C(C1=C[C@@H](c2ccc(C(F)(F)F)cc2)C[C@@H](OCc2ccc(CO)cc2)O1)N1CCN(Cc2ccc3c(c2)OCO3)CC1 was read as Rin1 Abl inh 1, PREPL inh 64*, Hck-Nef inh -13, p97 ATPase inh -6, LYPLA1 counter -2, LYPLA2 counter 0 and PREPL inh cf 58*.
Screening CCOC(=O)C1CCN(Cc2cc(=O)oc3c(C)c(C)ccc23)CC1 returned Rin1 Abl inh 2, PREPL inh 44*, LYPLA1 counter -1, LYPLA2 counter 4 and PREPL inh cf 35.
Screening Cc1ccc(NC(=O)C2CCN(C(=O)c3cccs3)CC2)cc1 returned Rin1 Abl inh 1, PREPL inh 0, LYPLA1 counter 1 and LYPLA2 counter -3.
For COc1ccc(C(=O)c2coc3ccc(O)c(CN4CCCCC4)c23)cc1 the results were Rin1 Abl inh -1, PREPL inh 57*, Hck-Nef inh 22, p97 ATPase inh -1, LYPLA1 counter 0, LYPLA2 counter 7 and PREPL inh cf 59*.
`COc1cc(/C=C2/SC(=S)N(CC(=O)O)C2=O)ccc1OC(=O)c1cccs1` gave Rin1 Abl inh 0, PREPL inh 59*, Hck-Nef inh 3, p97 ATPase inh -7, LYPLA1 counter -16, LYPLA2 counter -31 and PREPL inh cf 62*.
For COc1ccc2[nH]c3c(N4CCc5ccccc5C4)ncnc3c2c1 the results were Rin1 Abl inh 0, PREPL inh 60*, Hck-Nef inh 20, p97 ATPase inh 0, LYPLA1 counter -2, LYPLA2 counter 17 and PREPL inh cf 56*.
Screening CC(=O)CCC(=O)N1CCCC(CNC(=O)c2ccc(-c3ccccc3)cc2)C1 (stereo not given) returned Rin1 Abl inh 2, PREPL inh 43*, Hck-Nef inh 16, p97 ATPase inh 3, LYPLA1 counter 0, LYPLA2 counter 2 and PREPL inh cf 35.
Screening Cc1ccc(NC(=O)COC(=O)c2ccc(CN3CCCC3=O)cc2)cc1C returned Rin1 Abl inh 1.
`COC(=O)/C(C#N)=C/c1c(N2CCN(c3ccc(OC)cc3)CC2)nc2c(C)cccn2c1=O` gave Rin1 Abl inh -8, PREPL inh 48*, LYPLA1 counter 5, LYPLA2 counter 4 and PREPL inh cf 46*.
CN1CCN(c2nc(-c3ccccn3)nc3ccccc23)CC1 was read as Rin1 Abl inh 0, PREPL inh 11, Hck-Nef inh 0, p97 ATPase inh 5, LYPLA1 counter 3 and LYPLA2 counter 0.
`CN1CCCC1CCNc1ccc2sc3ccccc3c(=O)c2c1` (stereo not given) gave Rin1 Abl inh -11, PREPL inh 51*, LYPLA1 counter 4, LYPLA2 counter 1 and PREPL inh cf 48*.
Screening COc1ccc(NS(=O)(=O)c2ccc(N/N=C(\C)c3ccncc3)c([N+](=O)[O-])c2)cc1 returned Rin1 Abl inh -1, PREPL inh 58*, Hck-Nef inh 6, p97 ATPase inh 1, LYPLA1 counter -2, LYPLA2 counter 10 and PREPL inh cf 49*.
CCOc1ccc(NS(=O)(=O)c2ccc(C(=O)NC3CCC(O)CC3)cc2)cc1 (stereo not given) was read as Rin1 Abl inh 2, PREPL inh 18, LYPLA1 counter 1 and LYPLA2 counter 3.
CCOC(=O)C1(C)CCCN1C(=O)c1c(F)cccc1F (stereo not given) was read as Rin1 Abl inh -2.
`CNC(=O)/C(C#N)=C/c1c(N2CCN(c3ccc(OC)cc3)CC2)nc2c(C)cccn2c1=O` gave Rin1 Abl inh 0, PREPL inh 52*, LYPLA1 counter 2, LYPLA2 counter 8 and PREPL inh cf 44*.
For CCN1C(N(C)CCc2c[nH]c3ccccc23)=N[C@@H](c2cccc(C(F)(F)F)c2)C(C(=O)OC)=C1C the results were Rin1 Abl inh -3, PREPL inh 56* and PREPL inh cf 42.
`CCn1c(=O)c(C(=O)CN2CC(C)OC(C)C2)c(N)n(Cc2ccccc2)c1=O` (stereo not given) gave Rin1 Abl inh 3, PREPL inh -6, Hck-Nef inh 3, p97 ATPase inh 3, LYPLA1 counter 0 and LYPLA2 counter 4.
Nc1nn(-c2ccccc2)c(N)c1N=Nc1ccccc1F was read as Rin1 Abl inh -3, PREPL inh 54*, Hck-Nef inh 2, p97 ATPase inh 9, LYPLA1 counter 1, LYPLA2 counter -2 and PREPL inh cf 56*.
`NC(=O)c1ccccc1NC(=O)c1cccc(C(=O)Nc2ccccc2C(N)=O)n1` gave Rin1 Abl inh -4, PREPL inh 0, LYPLA1 counter 0 and LYPLA2 counter 6.
For Cc1cc(N2CCOCC2)nc2ccc(NC(=O)CCC(=O)N3CCN(c4ccc(F)cc4)CC3)cc12 the results were Rin1 Abl inh 1, PREPL inh 44*, LYPLA1 counter 3, LYPLA2 counter 9 and PREPL inh cf 39.
`O=C(C1=C[C@@H](c2ccc(Br)cc2)C[C@@H](OCc2ccc(CO)cc2)O1)N1CCN(Cc2ccc3c(c2)OCO3)CC1` gave Rin1 Abl inh 3, PREPL inh 45*, Hck-Nef inh -6, p97 ATPase inh 6, LYPLA1 counter -7, LYPLA2 counter -11 and PREPL inh cf 59*.
